# Bioassay records deposited in PubChem BioAssay by several laboratories.
# GRIN3A LBD mod = binders of NR3A ligand-binding domain, primary screen, biophysical, differential scanning fluorimetry, uHTS | Glutamate receptor ionotropic, NMDA 3A (GRIN3A) ligand-binding domain | Tm shift relative to glycine control, % at 25 µM | AID 1259313, 2017 | NR3A LBD differential scanning fluorimetry, Tm shift; 0% = protein alone, 100% = glycine-bound protein | 340,000 compounds, 2.5% hits;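 active means melting temperature shift of at least 10% of the positive control shift, at one fixed dose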
# UBC13 inh = UBC13 polyubiquitin chain formation inhibitors, primary screen, biochemical, TR-FRET, uHTS. Ubiquitin-conjugating enzyme E2 N (Homo sapiens), P61088. inhibition, % at 20 µM. 330,000 compounds, 0.47% hits. AID 485273, 2010; in the data active means inhibition above about 45%, passing the limit was not always enough
# Target sequence (P61088 whole entry, looked up): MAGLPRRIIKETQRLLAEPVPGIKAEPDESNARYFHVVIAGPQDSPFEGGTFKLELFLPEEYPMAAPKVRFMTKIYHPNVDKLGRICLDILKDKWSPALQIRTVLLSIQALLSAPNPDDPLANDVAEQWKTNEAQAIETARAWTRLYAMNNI
# CR mimetic SO = reduction of superoxide in aged yeast, primary screen, HTS; S. cerevisiae aged cells, superoxide DHE fluorescence; active compounds read low; superoxide response (% of plate mean), % at 10 µM; 330,000 compounds, 0.18% hits;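 active means superoxide response under a set limit, about three screen SD below normal, cut at about 65% in these data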;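 further: yeast aged for seven days with compound at 30 °C before DHE staining; 100% = average MFI of all compound-treated wells on the plate with controls excluded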
# NALP1 yeast inh = NALP1 inflammasome inhibitors in reconstituted yeast, colorimetric, S. cerevisiae, triplicate retest. 280,000 compounds, 0.61% hits. S. cerevisiae NALP1/ASC/caspase-1 growth, X-gal OD620, 72 h. inhibition, % at 10 µM; in the data active means inhibition mostly above about 24%, no sharp cut-off; inactive means mostly below about 32%
# dFosB act = activators of delta FosB homodimer, primary screen, biochemical, fluorescence polarization, TAMRA-CDK5 oligo, single point. Protein FosB (Mus musculus), P13346. purified delta FosB; percent of positive-control signal above neutral wells. 340,000 compounds, 0.99% hits. activation, % at 25 µM;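 active means mean activation above about 17%, with every replicate also reaching it, limit read from the data, passing the limit was not always enough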
# Target sequence (P13346 whole entry, looked up): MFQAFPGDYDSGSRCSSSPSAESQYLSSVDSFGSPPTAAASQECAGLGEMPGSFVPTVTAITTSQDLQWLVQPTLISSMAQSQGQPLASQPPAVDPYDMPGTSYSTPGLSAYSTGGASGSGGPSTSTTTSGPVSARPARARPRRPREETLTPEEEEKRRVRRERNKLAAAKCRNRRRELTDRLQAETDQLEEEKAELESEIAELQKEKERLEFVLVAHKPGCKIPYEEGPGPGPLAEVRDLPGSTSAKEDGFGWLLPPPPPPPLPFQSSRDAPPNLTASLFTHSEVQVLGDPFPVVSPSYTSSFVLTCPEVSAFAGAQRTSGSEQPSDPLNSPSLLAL
# Numbers without * were called inactive; / = no result given. A selection: hits, their analogues and other compounds. The true share with any hit is near 4.3%.
SMILES,GRIN3A LBD mod,UBC13 inh,CR mimetic SO,NALP1 yeast inh,dFosB act
COc1ccc(NC(=O)c2cc(C)nc3ccccc23)cc1S(=O)(=O)N1CCOCC1,-1.6,4.1,99.1,/,-3.4
COn1c(-c2ccccc2)nc2c1CCc1c-2no[n+]1[O-],12.8*,3.2,85.9,6.9,5.4
Cc1c(C(=O)Nc2ccccc2)sc2nc(-c3ccccc3)cn12,25.9*,0.0,113.5,/,-13.4
O=C(Nc1ccccc1C(=O)O)c1cc(S(=O)(=O)Nc2cccc(F)c2)ccc1Cl,-1.4,-18.2,103.3,-4.4,-10.0
CCOc1ccc(NC(=O)CN(C)C(=O)c2ccc3[nH]c4c(c3c2)CC(C)CC4)cc1OCC (stereo not given),3.3,6.3,84.2,/,-13.7
COc1ccc2c(CC(=O)OCC(=O)c3ccc(F)cc3)coc2c1,18.9*,-5.7,106.2,-1.3,-0.1
COc1ccc(C(=O)OCC(=O)NC(=O)Nc2ccccc2F)c(OC)c1,1.2,2.7,85.8,/,11.4
CC(C)(C)c1csc(NC(=O)Nc2ccccc2)n1,-2.7,8.2,78.4,2.7,-5.8
Nc1ccccc1SCC(=O)Nc1nc(-c2ccccc2)cs1,10.6*,15.3,122.6,13.8,-0.9
CCC(C)(C)NC(=O)Cc1ccccc1OC,1.2,-10.3,98.6,41.1*,-1.3
CCOC(=O)c1[nH]c2ccc(F)cc2c1NC(=O)C(C)N1CCc2cc(OC)c(OC)cc2C1 (stereo not given),-0.3,1.4,97.4,31.0*,-4.9
C[C@@H](O)[C@H]1C(=O)N2C(C(=O)O)=C(S[C@@H]3CN[C@H](C(=O)N(C)C)C3)[C@H](C)[C@H]12,/,/,97.9,/,/
Cc1ccc(S(=O)(=O)N2CCOC2CNC(=O)C(=O)NCCN(C)C)cc1 (stereo not given),12.6*,8.6,113.0,14.8,2.8
Cc1ccc(NC(=O)NCC2CCN(Cc3cccc(Cl)c3)CC2)cc1Cl,-0.4,30.6,97.9,17.6,20.1*
CCOc1ccc(Br)cc1S(=O)(=O)Nc1ccc(C(=O)Nc2ccc(C)cc2)cc1,17.6*,-3.5,107.8,26.3,2.8
Cc1ccc(O)c(-c2cc(C(=O)NCc3ccncc3)[nH]n2)c1,0.1,8.6,100.2,16.1,1.8
CCCCCSc1nc(N2CCOCC2)c2c(c1C#N)CC(C)(C)OC2,23.2*,20.7,103.1,10.3,-8.2
Cc1cc(NC(=O)c2sc(Nc3ccc(F)c(Cl)c3)nc2N)no1,23.3*,-1.1,95.0,6.5,-0.7
Cc1cccc(NC(=O)c2sc3nc(-c4ccccc4)cn3c2C)n1,-2.7,6.5,92.2,43.3,-1.1
O=C(Nc1ccc(OCC(F)(F)C(F)F)c(C(F)(F)F)c1)c1ccc(Cl)cc1,31.5*,-2.3,99.3,/,9.0
COc1cccc(S(=O)(=O)NCc2ccc(C(=O)Nc3cccc(Cl)c3)cc2)c1,15.1*,4.8,71.5,11.3,8.0
COc1ccccc1C(=O)Nc1ccc(C(=O)N2CCCCC2)cc1,1.1,-0.6,92.3,23.3,-1.9
Cc1cccc(-c2cc3nc(C)cc(C)n3n2)c1,-2.1,11.0,109.3,1.3,-5.9
CCOc1ccc(C(=O)NCCN(C)C)cc1,0.6,-2.6,102.4,20.7,2.7
Cc1ccc(Sc2ccc(NC(=O)CCl)cc2)cc1C,-4.9,6.3,116.8,57.3*,-13.0
SMILES,GRIN3A LBD mod,UBC13 inh,CR mimetic SO,NALP1 yeast inh,dFosB act
Nc1ccc2[nH]c(=S)[nH]c2c1,4.7,/,/,/,2.0
CCN(CC)S(=O)(=O)c1cc(OC)c(C)cc1C,1.5,-4.0,89.8,23.1,1.2
Cc1ccc(S(=O)(=O)NC2=C(N3CCN(c4ccccc4F)CC3)C(=O)c3ccccc3C2=O)cc1,-22.3,-106.7,128.6,-1.5,-8.3
CCc1ccc(S(=O)(=O)NCc2ccc(N3CCN(C)CC3)cc2)cc1,0.0,0.1,106.8,29.5,0.8
O=C(N/N=C/c1cccc([N+](=O)[O-])c1)c1ccc(COc2ccccc2-c2ccccc2)cc1,16.1*,-5.6,102.5,13.7,-8.4
CCCOC(=O)c1c(-c2ccccc2)nc(CC)c(C(=O)SCC)c1CCC,10.1*,0.5,108.5,/,0.3
Cc1ccc(OCC(=O)NCCCNC(=O)c2cccnc2)cc1,-0.2,6.2,102.8,-12.5,-2.6
O=c1/c(=C\c2cc([N+](=O)[O-])cc([N+](=O)[O-])c2O)sc2nc3ccccc3n12,31.2*,-84.2,125.9,16.4,-35.8
O=C(N/N=C/c1c(F)cccc1Cl)c1cc(C2CC2)[nH]n1,-0.3,3.3,107.0,9.9,-8.4
COc1ccc(/C=N/Nc2cc(N3CCCC3)nc(N3CCCC3)n2)cc1,3.2,-11.7,84.6,19.3,22.6*
O=C(N/C=C/c1ccccc1)Nc1ccc(Cl)cc1,11.2*,-3.6,94.8,16.5,-6.2
O=C(N/N=C/c1c(O)ccc2ccccc12)Nc1ccccc1,39.4*,-12.3,102.0,/,/
COc1cccc(C2C(C(N)=O)=C(C)Nc3nc(-c4ccccc4Cl)nn32)c1 (stereo not given),-1.4,9.1,101.1,27.4,-6.1
O=C(Nc1ccc(N2CCCC2)cc1)c1cccc(-c2cc3ccccc3oc2=O)c1,0.9,-16.8,100.5,8.1,17.5*
COc1ccc(Nc2nc(Cl)nc(Nc3ccc(OC)cc3)n2)cc1,16.8*,-5.3,114.9,-4.3,2.0
O=C(COC(=O)c1ccc2ncsc2c1)NCc1cccc(Cl)c1,-2.7,1.3,105.3,/,-13.1
O=S(=O)(Nc1nc2ccccc2nc1Nc1ccc(N2CCOCC2)cc1)c1cc(Cl)ccc1Cl,19.9*,-27.2,92.4,26.4,-14.1
Cc1cc2cc(CNC(=S)Nc3ccc(OC(F)F)cc3)ccc2[nH]1,3.8,13.8,96.9,17.6,0.1
CCN(Cc1nc(-c2ccccc2)no1)C(=O)c1ccco1,-0.9,6.2,84.9,-4.4,-2.1
C/C(=N\NC(=O)c1nnn(-c2nonc2N)c1-c1ccc2c(c1)OCO2)c1ccccc1,1.3,-10.3,96.8,25.9,3.3
CCOc1ccc2nc(N3C(=O)CNC3=S)sc2c1,17.0*,-10.2,90.1,/,-6.1
Cc1cc(C)cc(N2C(=O)c3nccnc3C2=O)c1,14.4*,9.5,91.6,28.4,-6.3
CCCCOC(=O)Nc1ccc(S(=O)(=O)Nc2nc(C)cc(C)n2)cc1,-0.5,-12.5,107.3,10.8,-1.1
O=C(NCC1COc2ccccc2O1)c1ccc(F)c(S(=O)(=O)N2CCOCC2)c1 (stereo not given),0.5,-0.2,/,/,-12.4
O=C(CNc1cccc(S(=O)(=O)N2CCCC2)c1)Nc1cccc(F)c1,-0.3,0.3,118.0,/,-4.9
Cc1ccc(NC(=O)CC(=O)c2ccc([N+](=O)[O-])cc2)cc1S(=O)(=O)Nc1cccc(Cl)c1,25.0*,-19.4,76.6,-1.6,11.0
C=CCNC(=S)Nc1ccc(N(C)C)cc1,2.0,4.9,107.1,5.9,-3.8
